Data as given in PubChem BioAssay (NCI).
This is part of a sample that, as a whole, favours compounds with a hit. Of some 83,000 tested, about 20% had one in any assay.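 48-hour exposure, single concentration, 96-well plates; percent growth endpoint where 0 means no net growth. Active: below 10.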 Calls of active or inactive are those of the source.

These molecules were tested on OVCAR-5 ovarian (assay: NCI-60 one-dose screen, 48 h (100 = growth as untreated, 0 = no growth, -100 = all killed)). Conditions: 10 µM unless noted.
Description: Growth inhibition of the OVCAR-5 human tumor cell line is measured as a screen for anti-cancer activity. Cells are grown in 96 well plates and exposed to the test compound for 48 hours. Compounds are tested at a single concentration, which is 10^-5 M for most compounds. The reported endpoint is percent growth (GI% or GIPRCNT), where numbers from 0 - 100% represent growth inhibition, and numbers from -100% - 0 represent cell death. For example, a value of 40 represents 60% growth inhibition. A value of 0 means no net growth occurred over the course of the experiment. A value of -40 indicates 40% of cells at the beginning of the experiment died by the end of the experiment. A value of -100 means all cells are dead at the end of the experiment.
NCI-60 Human Tumor Cell Lines Screen was performed using the standard one-dose NCI protocol, which is described in more detail at https://dtp.cancer.gov/discovery_development/nci-60/default.htm.
Compounds with GIPRCNT values below 10 were considered active. Activity score was based on GIPRCNT using the following formula: […]
Score is 0 for GIPRCNT values of 100 or above, 50 for GIPRCNT values of 0, and 100 for GIPRCNT values of -100.

SMILES | growth
CN1CCN(c2ccc3nc(-c4ccc5nc(-c6ccc(C(F)(F)F)cc6)[nH]c5c4)[nH]c3c2)CC1 | 110% (inactive)
NC(=S)N/N=C1\c2ccccc2-c2c(F)c(F)c(F)c(F)c21 | 108% (inactive)
COc1c(Cl)ccc2c(-c3nc4cc(Cl)c(F)cc4s3)cc(=O)oc12 | 96.5% (inactive)
Cc1nn2c(-c3nc4ccc(Cl)cc4[nH]3)c(-c3ccc(F)cc3)nc2s1 | 98.5% (inactive)
COc1cc(OCc2cccc(-c3ccc(C(O)c4nccs4)cc3)c2C)cc(OC)c1C=O (stereo not given) | 16.5% (inactive)
CC(=O)N(CC(O)CO)c1c(I)c(C(=O)NCCO)c(I)c(C(=O)NCC(O)CO)c1I (stereo not given) | 99.8% (inactive)
CS(=O)(=O)Nc1cccc(C(=O)NCc2ccc(N3CCOCC3)cc2)c1 | 107% (inactive)
Oc1ccc2ccccc2c1C1NN=C(c2ccccc2)S1 (stereo not given) | 43.2% (inactive)
COc1cc(C2CC(=O)Nc3c2ccc2ccccc32)cc(Br)c1OC (stereo not given) | 45.1% (inactive)
CCCCOC(=O)C1OC(Oc2ccc3c(C)cc(=O)oc3c2)[C@@H](OC(C)=O)C(OC(C)=O)C1OC(C)=O (stereo not given in full) | 97.8% (inactive)
O=c1[nH]c(=O)n(Cc2ccc(F)cc2)cc1F | 104% [50 µM] (inactive)
Cc1nc2cc(Nc3nc(Nc4ccc(F)cc4)nc(-c4ccc(Cl)cc4)n3)ccc2n1Cc1ccccc1 | 92.3% (inactive)
O=c1onc(-c2ccccc2)c2ccccc12 | 116% (inactive)
O=C1OCC2=C1C(c1ccc3c(c1)OCO3)CC(=O)N2c1cccc(Cl)c1 (stereo not given) | 106% (inactive)
Cl.Fc1c[c-]c(-c2ccccn2)c(F)c1.[Pt].c1ccc([PH+](CC[PH+](c2ccccc2)c2ccccc2)c2ccccc2)cc1 | -93.4% (active)
O=C1c2c(c3c4cc(Br)ccc4[nH]c3c3ccc4ccccc4c23)C(=O)N1O | 111% (inactive)
Nc1nc(-c2ccnc(Cl)c2)nn1-c1nc2ccccc2s1 | 95.9% (inactive)
O=c1nc(NO)[nH]c(=O)n1Cc1ccccc1 | 101% (inactive)
Cc1ccc2nc(NC(=O)CSC(=S)N3CCN(C)CC3)sc2c1 | 105% (inactive)
CC(C)(C)CC(C)(C)N(CSc1ccc(Cl)cc1)CSc1ccc(Cl)cc1 | 63.4% (inactive)

SMILES | growth
Cc1nn(CC(=O)O)c2c1C(=O)CC(C)(C)C2 | 91.2% (inactive)
O/N=C/c1cccs1 | 100% (inactive)
COc1ccc(-c2c3c(N)c4c(nc3nc3c2c(C)nn3-c2ccccc2)CCCC4)cc1 | 90.1% (inactive)
CC1SC(c2ccc(Cl)cc2)N(CCc2cccs2)C1=O (stereo not given) | 8.29% (active)
O=C1c2[nH]cc(CN[C@@H]3CCCN3)c2C(=O)c2c1c(O)c1ccccc1c2O | -95% (active)
COc1ccc(S(=O)(=O)c2ccc(C(N)=O)cc2)cc1NC(=O)c1[nH]c(C)c2c1CCCCC2=O | 68.7% (inactive)
COc1cccc(Nc2nc(NCCO)c3ccccc3n2)c1 | 101% (inactive)
c1ccc2cc(Cn3c(-c4ccc5ccccc5c4)[n+](Cc4ccc5ccccc5c4)c4ccccc43)ccc2c1 | -12.2% (active)
COc1ccc(-c2nc(Nc3ccc(F)cc3)nc(Nc3ccc4c(c3)nc(C)n4Cc3ccccc3)n2)cc1 | 88.1% (inactive)
O=c1oc2ccccc2cc1-c1csc(N=Nc2c(O)[nH]c3ccc(Br)cc23)n1 | 97.6% (inactive)
COc1cc2cc(Oc3ccc(NC(=O)Nc4ccc(Cl)c(C(F)(F)F)c4)cc3)c(C)nc2cc1OCCN1CCCCC1 | 67.1% (inactive)
COc1cc(/C=C2\C(=O)Nc3ccccc32)cc(OC)c1O | 112% (inactive)
COc1ccc(NS(=O)(=O)c2ccc(-c3cnc(C4CC4)o3)cc2)cc1 | 78.6% (inactive)
COc1ccc(Sc2ccc3[nH]c(=O)nc(N)c3c2)cc1 | 100% (inactive)
CC[Si](CC)(CC)OC1[C@@H](O[Si](CC)(CC)CC)[C@@H](CNC(=O)NC)O[C@H]1n1cnc2c(NC(=O)Nc3ccccc3)ncnc21 (stereo not given in full) | 93.6% (inactive)
CC(=O)Nc1ccc(Sc2ccc([N+](=O)[O-])o2)cc1 | 94.8% (inactive)
Clc1cccc(Cl)c1Nc1ccc2nnc(-c3ccncc3)n2n1 | 102% (inactive)
CC(C)(C)[Si](C)(C)OC1[C@@H](COC(=O)NC(=O)CCl)O[C@@H](n2cnc3c(N)ncnc32)[C@H]1O[Si](C)(C)C(C)(C)C (stereo not given in full) | 77.4% (inactive)
O=C1c2ccccc2-c2cn(Cc3ccccc3)c3cccc(c23)C1c1cccnc1 (stereo not given) | 75.9% (inactive)
COc1ccc(C2OCC(C)(C)CO2)cc1OC | 100% (inactive)
